This note sets out measurements from ChEMBL document CHEMBL1961873, “Compounds: GSK PKIS; Assays: Nanosyn kinase panel” (2012).

For assay [1], the target named is Fibroblast growth factor receptor 4 (Homo sapiens) (UniProt P22455). To be noted: at 1 µM.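 Further: reported figure is the averaged percent inhibition of FGFR4, from the GSK PKIS kinase screening panel.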
In assay [2] the target is Tyrosine-protein kinase Fgr (Homo sapiens) (UniProt P09769). To be noted: at 0.1 µM.
For assay [3] the target is unchanged. To be noted: at 1 µM.
The target of assay [4] is Vascular endothelial growth factor receptor 1 (Homo sapiens) (UniProt P17948). To be noted: at 0.1 µM.
Chain of Vascular endothelial growth factor receptor 1 (Homo sapiens) (P17948 whole entry): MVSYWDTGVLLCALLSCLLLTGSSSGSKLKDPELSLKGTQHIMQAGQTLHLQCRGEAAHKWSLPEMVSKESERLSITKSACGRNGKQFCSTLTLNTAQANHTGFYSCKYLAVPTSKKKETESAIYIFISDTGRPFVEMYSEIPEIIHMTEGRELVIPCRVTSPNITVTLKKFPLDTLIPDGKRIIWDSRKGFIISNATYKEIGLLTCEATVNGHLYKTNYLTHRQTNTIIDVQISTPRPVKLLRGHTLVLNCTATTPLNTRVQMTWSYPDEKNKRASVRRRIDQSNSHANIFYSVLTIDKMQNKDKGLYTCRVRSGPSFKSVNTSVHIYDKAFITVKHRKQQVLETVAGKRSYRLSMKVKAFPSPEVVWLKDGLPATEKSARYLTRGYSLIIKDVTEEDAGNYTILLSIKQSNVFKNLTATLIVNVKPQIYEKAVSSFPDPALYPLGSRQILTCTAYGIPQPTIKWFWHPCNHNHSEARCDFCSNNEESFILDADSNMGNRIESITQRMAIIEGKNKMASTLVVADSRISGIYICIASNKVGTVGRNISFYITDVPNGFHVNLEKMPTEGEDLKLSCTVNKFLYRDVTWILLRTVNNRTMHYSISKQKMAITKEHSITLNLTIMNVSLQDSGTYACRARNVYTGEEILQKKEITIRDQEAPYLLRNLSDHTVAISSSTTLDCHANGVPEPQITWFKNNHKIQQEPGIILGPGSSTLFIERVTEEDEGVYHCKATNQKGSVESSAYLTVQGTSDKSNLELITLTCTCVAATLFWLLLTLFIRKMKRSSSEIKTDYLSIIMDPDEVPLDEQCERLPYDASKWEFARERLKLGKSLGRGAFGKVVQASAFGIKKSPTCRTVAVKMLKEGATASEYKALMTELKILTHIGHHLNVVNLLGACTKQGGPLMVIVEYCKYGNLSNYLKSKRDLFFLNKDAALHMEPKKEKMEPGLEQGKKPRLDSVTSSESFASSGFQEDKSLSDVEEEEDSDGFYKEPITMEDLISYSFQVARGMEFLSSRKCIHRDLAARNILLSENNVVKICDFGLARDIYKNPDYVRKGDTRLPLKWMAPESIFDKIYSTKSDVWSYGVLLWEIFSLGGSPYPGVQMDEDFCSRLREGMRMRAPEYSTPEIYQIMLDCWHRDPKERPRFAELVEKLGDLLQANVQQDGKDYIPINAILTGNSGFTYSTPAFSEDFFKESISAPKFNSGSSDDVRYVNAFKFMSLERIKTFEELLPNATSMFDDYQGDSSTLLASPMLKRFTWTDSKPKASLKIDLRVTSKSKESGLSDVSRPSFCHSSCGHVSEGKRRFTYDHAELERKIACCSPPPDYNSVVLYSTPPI
For assay [5] the target is unchanged. Conditions: at 1 µM.
Assay [6] deals with Receptor-type tyrosine-protein kinase FLT3 (Homo sapiens) (UniProt P36888). Conditions: at 0.1 µM.
Assay [7] shares this target. To be noted: at 1 µM.
Assay [8] deals with T1, Receptor-type tyrosine-protein kinase FLT3 (Homo sapiens), P36888 [D835Y].
T1 sequence (whole entry): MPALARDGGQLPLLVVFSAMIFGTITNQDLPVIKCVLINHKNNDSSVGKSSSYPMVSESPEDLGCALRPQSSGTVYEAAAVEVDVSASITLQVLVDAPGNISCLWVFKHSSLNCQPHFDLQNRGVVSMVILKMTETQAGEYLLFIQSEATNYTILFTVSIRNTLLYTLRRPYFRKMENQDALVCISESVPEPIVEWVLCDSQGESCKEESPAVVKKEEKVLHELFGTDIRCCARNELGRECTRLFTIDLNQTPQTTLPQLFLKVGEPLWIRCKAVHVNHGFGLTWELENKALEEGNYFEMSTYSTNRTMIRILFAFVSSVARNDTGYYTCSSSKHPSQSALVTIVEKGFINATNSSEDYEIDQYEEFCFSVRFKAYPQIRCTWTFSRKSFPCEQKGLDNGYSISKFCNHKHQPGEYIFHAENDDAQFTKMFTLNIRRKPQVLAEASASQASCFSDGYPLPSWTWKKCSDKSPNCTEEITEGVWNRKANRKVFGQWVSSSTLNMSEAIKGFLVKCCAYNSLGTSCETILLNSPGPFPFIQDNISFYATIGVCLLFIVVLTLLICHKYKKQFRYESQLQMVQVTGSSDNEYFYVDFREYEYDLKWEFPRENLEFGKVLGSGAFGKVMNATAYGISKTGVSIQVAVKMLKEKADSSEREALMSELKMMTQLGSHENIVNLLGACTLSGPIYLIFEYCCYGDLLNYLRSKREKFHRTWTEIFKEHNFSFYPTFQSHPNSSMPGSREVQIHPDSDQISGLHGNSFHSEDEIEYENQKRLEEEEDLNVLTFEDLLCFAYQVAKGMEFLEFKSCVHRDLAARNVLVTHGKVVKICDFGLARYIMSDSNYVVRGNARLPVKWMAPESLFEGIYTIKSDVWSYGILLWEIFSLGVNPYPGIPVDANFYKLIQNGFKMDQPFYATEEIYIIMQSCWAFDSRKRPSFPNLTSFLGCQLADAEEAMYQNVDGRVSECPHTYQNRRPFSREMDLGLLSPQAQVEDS
Conditions: at 0.1 µM.

Assay [9] addresses Non-receptor tyrosine-protein kinase TYK2 (Homo sapiens) (UniProt P29597). Conditions: at 1 µM.
Assay [10] has as its target T2, Tyrosine-protein kinase receptor TYRO3 (Homo sapiens) (UniProt Q06418).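 Further: reported percentages are averaged inhibition values of TYRO3 kinase activity.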
T2 sequence (whole entry): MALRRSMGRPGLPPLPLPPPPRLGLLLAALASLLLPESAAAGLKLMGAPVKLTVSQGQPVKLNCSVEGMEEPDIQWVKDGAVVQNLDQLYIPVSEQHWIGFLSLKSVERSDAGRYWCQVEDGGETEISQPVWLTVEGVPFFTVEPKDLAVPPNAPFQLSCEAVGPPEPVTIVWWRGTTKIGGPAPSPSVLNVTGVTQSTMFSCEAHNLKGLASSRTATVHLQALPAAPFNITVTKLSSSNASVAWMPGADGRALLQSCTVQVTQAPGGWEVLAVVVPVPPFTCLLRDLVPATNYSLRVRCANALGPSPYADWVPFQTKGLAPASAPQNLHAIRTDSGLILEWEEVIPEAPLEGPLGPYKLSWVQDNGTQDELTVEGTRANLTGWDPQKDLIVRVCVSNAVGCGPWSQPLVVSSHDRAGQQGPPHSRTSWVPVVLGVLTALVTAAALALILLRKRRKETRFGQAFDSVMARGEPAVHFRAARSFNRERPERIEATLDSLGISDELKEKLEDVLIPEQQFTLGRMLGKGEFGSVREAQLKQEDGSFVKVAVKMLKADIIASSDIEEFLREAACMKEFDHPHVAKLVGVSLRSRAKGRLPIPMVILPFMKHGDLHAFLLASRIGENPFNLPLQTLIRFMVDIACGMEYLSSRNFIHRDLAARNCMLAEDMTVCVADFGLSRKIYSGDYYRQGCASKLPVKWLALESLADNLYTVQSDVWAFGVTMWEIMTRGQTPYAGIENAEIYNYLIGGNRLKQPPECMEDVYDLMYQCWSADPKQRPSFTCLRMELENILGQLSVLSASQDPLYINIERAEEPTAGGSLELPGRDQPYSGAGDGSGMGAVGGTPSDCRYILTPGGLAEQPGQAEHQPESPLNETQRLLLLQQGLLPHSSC
To be noted: at 0.1 µM.

Chain of Non-receptor tyrosine-protein kinase TYK2 (Homo sapiens) (P29597 whole entry): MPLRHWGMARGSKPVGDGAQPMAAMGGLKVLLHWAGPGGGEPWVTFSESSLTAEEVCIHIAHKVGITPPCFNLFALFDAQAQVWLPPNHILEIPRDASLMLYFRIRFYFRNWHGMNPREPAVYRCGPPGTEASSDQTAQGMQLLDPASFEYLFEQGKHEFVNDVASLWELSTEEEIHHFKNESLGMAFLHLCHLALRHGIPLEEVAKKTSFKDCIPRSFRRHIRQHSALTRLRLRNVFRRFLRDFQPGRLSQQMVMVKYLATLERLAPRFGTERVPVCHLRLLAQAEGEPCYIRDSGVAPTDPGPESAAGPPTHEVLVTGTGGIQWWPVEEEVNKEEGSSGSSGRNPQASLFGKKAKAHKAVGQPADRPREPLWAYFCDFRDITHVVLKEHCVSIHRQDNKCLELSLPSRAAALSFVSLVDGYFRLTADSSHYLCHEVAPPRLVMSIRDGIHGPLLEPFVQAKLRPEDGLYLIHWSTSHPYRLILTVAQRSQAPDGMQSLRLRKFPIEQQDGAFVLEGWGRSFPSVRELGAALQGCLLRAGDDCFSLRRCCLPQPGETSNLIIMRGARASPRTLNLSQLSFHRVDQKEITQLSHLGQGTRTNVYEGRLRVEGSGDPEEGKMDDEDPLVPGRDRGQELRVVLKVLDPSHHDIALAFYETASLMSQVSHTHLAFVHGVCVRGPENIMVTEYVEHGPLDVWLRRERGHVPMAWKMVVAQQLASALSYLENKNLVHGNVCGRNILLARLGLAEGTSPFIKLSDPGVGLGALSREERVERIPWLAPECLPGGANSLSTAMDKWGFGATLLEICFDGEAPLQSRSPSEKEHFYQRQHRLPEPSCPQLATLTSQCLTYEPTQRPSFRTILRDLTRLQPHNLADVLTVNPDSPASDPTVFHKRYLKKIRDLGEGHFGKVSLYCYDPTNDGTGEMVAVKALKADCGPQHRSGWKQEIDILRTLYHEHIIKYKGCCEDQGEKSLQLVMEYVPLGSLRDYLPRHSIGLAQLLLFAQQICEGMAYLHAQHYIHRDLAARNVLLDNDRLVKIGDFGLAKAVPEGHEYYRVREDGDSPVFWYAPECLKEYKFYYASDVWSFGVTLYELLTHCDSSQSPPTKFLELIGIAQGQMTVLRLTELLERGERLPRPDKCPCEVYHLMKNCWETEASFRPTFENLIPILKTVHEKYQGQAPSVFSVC
Chain of Fibroblast growth factor receptor 4 (Homo sapiens) (P22455 22-802 limits assumed): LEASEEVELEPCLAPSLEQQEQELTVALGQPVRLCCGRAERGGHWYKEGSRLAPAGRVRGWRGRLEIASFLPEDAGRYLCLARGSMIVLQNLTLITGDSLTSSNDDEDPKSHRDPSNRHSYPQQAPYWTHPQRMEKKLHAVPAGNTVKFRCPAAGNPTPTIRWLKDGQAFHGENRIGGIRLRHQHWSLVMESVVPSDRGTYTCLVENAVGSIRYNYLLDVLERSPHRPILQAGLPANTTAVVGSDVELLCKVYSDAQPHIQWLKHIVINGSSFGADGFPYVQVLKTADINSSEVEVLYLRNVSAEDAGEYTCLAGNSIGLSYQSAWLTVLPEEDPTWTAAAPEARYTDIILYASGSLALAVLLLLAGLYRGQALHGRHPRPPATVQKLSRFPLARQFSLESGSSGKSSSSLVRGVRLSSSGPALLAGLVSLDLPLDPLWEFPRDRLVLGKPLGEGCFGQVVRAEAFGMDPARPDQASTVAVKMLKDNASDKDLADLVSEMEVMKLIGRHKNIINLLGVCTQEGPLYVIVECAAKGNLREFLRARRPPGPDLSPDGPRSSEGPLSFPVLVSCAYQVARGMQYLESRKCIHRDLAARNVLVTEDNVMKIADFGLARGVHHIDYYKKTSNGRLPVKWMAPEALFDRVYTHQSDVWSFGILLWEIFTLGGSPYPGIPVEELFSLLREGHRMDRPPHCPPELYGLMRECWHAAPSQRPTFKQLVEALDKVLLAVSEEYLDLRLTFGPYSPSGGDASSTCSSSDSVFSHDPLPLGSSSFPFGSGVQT
Chain of Tyrosine-protein kinase Fgr (Homo sapiens) (P09769 2-529 limits assumed): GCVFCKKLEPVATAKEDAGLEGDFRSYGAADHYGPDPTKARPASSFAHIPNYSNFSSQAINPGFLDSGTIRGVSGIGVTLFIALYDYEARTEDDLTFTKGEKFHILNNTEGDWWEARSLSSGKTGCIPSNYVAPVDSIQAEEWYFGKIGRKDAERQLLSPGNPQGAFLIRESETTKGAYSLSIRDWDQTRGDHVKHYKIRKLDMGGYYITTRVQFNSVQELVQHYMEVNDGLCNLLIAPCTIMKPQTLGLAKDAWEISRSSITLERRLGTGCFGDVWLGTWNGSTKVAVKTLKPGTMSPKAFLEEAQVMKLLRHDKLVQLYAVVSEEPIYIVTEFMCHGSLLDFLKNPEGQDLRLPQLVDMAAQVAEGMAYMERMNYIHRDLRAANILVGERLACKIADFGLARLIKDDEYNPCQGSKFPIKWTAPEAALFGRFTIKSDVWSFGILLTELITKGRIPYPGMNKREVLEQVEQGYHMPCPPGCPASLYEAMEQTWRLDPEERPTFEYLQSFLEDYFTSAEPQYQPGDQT

For the compound `COc1cccc(-n2nc(C)c3c(N/N=C(\C)c4ccncc4)ncnc32)c1`, the inhibition in [1] was -0.8%; in assay [2] it was 1.55%; in [3], 4.36%; in assay [4], -0.52%; in assay [5], -0.07%; in assay [6], 0.32%. The inhibition in assay [7] was -1.96%; in assay [8], -4.92%; in assay [9] it was -0.79%; in assay [10], 1.37%.
As to `CS(=O)(=O)Nc1cccc(-c2ccc3c(NC(=O)C4CC4)n[nH]c3c2)c1`, the inhibition in [1] is -2.02%; in assay [2], -0.31%; in assay [3] it was 4.5%; in [4], -2.92%; in assay [5] it was -1.44%; in assay [6], 0.45%. Also, the inhibition is 0.14% in [7], -1.25% in assay [8], -0.54% in assay [9] and 2.53% in assay [10].
For `C[C@@H](Oc1cc(-n2cnc3ccc(OC[C@@H](O)CO)cc32)sc1C(N)=O)c1ccccc1Cl`, the inhibition in [1] was 0.23%; in assay [2], 0.03%; in assay [3], 4.04%; in assay [4] it was -1.57%; in [5], -1.26%; in assay [6], 0.49%. Moreover, the inhibition in [7] is 5.21%; in [8] it was -3.1%; in assay [9], 2.03%; in [10] it was -0.16%.
With `CN1CCN(C(=O)c2ccc(NC(=O)Nc3ccc(N(C)c4ccnc(Nc5ccc(CS(C)(=O)=O)cc5)n4)cc3)cc2)CC1`, the inhibition in [1] is 3.43%; in assay [2] it was 5.31%; in [3] it was 26.3%; in [4], 21.4%; in assay [5], 43.5%; in [6] it was 64.7%. Besides, the inhibition amounted to 83.9% in assay [7], 0.6% in [8], 21.6% in assay [9] and 2.23% in assay [10].
In the case of `Nc1nccc(-c2c(-c3ccc(F)cc3)ncn2CCCN2CCOCC2)n1`, the inhibition in assay [1] was -1.03%; in assay [2] it was 2.89%; in assay [3], 3.22%; in assay [4], 0.15%; in [5] it was -0.18%; in [6], -0.59%. In addition, the inhibition in assay [7] was 3.31%; in assay [8], -5.08%; in assay [9] it was -1.83%; in [10], 3.82%.
Consider `NS(=O)(=O)c1ccc(N/N=C2\C(=O)Nc3ccc(Cl)cc32)cc1`, for which the inhibition was 0.91% in assay [1]; 4.13% in assay [2]; 7.63% in [3]; 2.91% in assay [4]; 8.28% in [5]; 16.4% in assay [6]. Also, the inhibition in assay [7] was 66.7%; in [8], -0.18%; in assay [9] it was 0.36%; in [10], 3.25%.
On to `C[C@@H](Oc1cc(-n2cnc3ccc(OCC4CCN(C)CC4)cc32)sc1C(N)=O)c1ccccc1C(F)(F)F`, for which the inhibition in assay [1] is -0.61%; in assay [2] it was 2.16%; in [3], 13.4%; in assay [4], -0.83%; in [5] it was -0.16%; in assay [6] it was 1.99%. Besides, the inhibition is 11% in assay [7], 3.19% in [8], 3.05% in [9] and -0.92% in assay [10].
Turning to `CN(C)c1cc2c(Nc3ccc4c(cnn4Cc4ccccc4)c3)ncnc2cn1`, the inhibition in [1] came out at 7.89%; in assay [2], 9.23%; in assay [3] it was 33.2%; in assay [4], 1.1%; in [5], 1.36%; in assay [6], 1.97%. Further, the inhibition in assay [7] is 1.77%; in assay [8], 0.4%; in assay [9], -5.95%; in assay [10], 0.23%.
Take `ON=C1CCc2cc(-c3nc(C4CCNCC4)[nH]c3-c3ccncc3)ccc21`: the inhibition is 1.91% in [1]; -1.48% in assay [2]; 2.99% in assay [3]; 0.48% in assay [4]; 0.61% in assay [5]; -2.95% in assay [6]. The inhibition in assay [7] is 0.24%; in assay [8], -4.99%; in assay [9], -0.2%; in [10] it was 0.16%.
As to `COc1cc(Nc2nccc(-c3cnn4ncccc34)n2)cc(OC)c1`, the inhibition in assay [1] stood at 0.03%; in [2], 6.85%; in assay [3], 36.9%; in assay [4], 10.4%; in assay [5], 30.9%; in [6], 59.6%. Besides, the inhibition is 90.8% in assay [7], 27% in assay [8], 31.8% in [9] and 1.77% in [10].
Regarding `CN(C)C(=O)O[C@H]1CN[C@H](C#Cc2cc3ncnc(Nc4ccc(OCc5cccc(F)c5)c(Cl)c4)c3s2)C1`, the inhibition in assay [1] was 1.39%; in assay [2], 1.56%; in assay [3], 4.75%; in [4] it was 1.8%; in assay [5], 2.23%; in [6], -0.55%. Moreover, the inhibition in [7] is 0.66%; in assay [8], 3.22%; in assay [9], -2.89%; in [10], 2.23%.
With `Cc1nc(-c2ccccc2)n2nc(NCCCN3CCOCC3)ncc12`, the inhibition was 3.35% in [1]; 2.33% in [2]; 4.11% in assay [3]; 2.94% in [4]; -1.07% in assay [5]; 2.39% in assay [6]. The inhibition in assay [7] was 4.33%; in assay [8] it was -0.33%; in assay [9] it was 0.82%; in assay [10], 0.92%.
`c1ccc(Cc2nc3ccc(Nc4ncnc5ccccc45)cc3[nH]2)cc1`: the inhibition in assay [1] is -0.04%; in assay [2], 5.51%; in assay [3], 18.2%; in assay [4], 0.86%; in [5], 4.39%; in [6] it was 0.83%. Also, the inhibition is 3.55% in [7], 4.82% in assay [8], -0.14% in assay [9] and 1.48% in assay [10].
With `Cc1ccc(C(=O)NC2CC2)cc1-c1ccc2[nH]ncc2c1`, the inhibition in [1] is 0.32%; in [2] it was -1.47%; in assay [3], 1.41%; in [4] it was -2.04%; in assay [5], -1.81%; in assay [6] it was -3.48%. Further, the inhibition in assay [7] is 0.84%; in [8] it was -3.02%; in [9], 2.43%; in assay [10] it was -1.74%.
Consider `Cc1ccc(NC(=O)CC2CC2)cc1-c1ccc(C(=O)NCC2CC2)cc1`, for which the inhibition in assay [1] is 1.67%; in assay [2] it was 7.45%; in [3], 6.65%; in assay [4], -0.36%; in assay [5], 1.74%; in [6], 1.93%. The inhibition in [7] was 3.21%; in [8], -2.84%; in assay [9], -2.78%; in [10] it was 2.48%.
For the compound `CCCN1CCCC(c2ccc(Nc3nc(Nc4cc(F)ccc4C(N)=O)c4cc[nH]c4n3)c(OC)c2)C1` (stereo not given), the inhibition in assay [1] was 12.2%; in assay [2], 4.94%; in assay [3] it was 7.28%; in assay [4] it was 2.54%; in assay [5], 0.66%; in assay [6] it was 3.86%. The inhibition in assay [7] is 13.1%; in assay [8] it was 5.98%; in assay [9] it was -3.62%; in assay [10], 4.74%.
With `Cc1ccc2c(c1)/C(=N/Nc1ccc(S(N)(=O)=O)cc1)C(=O)N2`, the inhibition was -0.45% in assay [1]; -0.72% in assay [2]; 9.99% in assay [3]; 0.83% in assay [4]; 7.86% in [5]; 13.6% in [6]. For the same compound, the inhibition in assay [7] is 61.7%; in assay [8], -0.36%; in assay [9] it was 1.67%; in [10] it was -0.02%.
